# CHX counter: Cycloheximide Counterscreen for Small Molecule Inhibitors of Shiga Toxin; cell reporter, cycloheximide protein synthesis inhibition counterscreen; max response, %; 12% of 300,000 active; in the data active = max response mostly above about 13%, no sharp cut-off; inactive = mostly below about 14%; also: read at 38.3 µM for the half of the compounds with a filed dose; 0% is about no effect
# AMA1 RON2 block: qHTS for Inhibitors of AMA1-RON; Towards Development of Antimalarial Drug Lead: Primary Screen. AlphaScreen AMA1-biotinylated RON2 peptide binding. AID 720542, 2013. Potency, µM (highest dose often 58.2 µM), inactives show top-dose activity change, negative = inhibition, most hits filed as inhibitors. 0.2% of 360,000 active;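 also: potency is read from the fitted curve at half-maximal effect; 0% = vehicle wells and -100% = peptide control; nearly all actives have a fitted effect of over 45% in size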
#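 AMA1 (3D7) with his tag at 25 nM final met compounds first, then biotinylated RON2 peptide at 25 nM; detection used donor plus acceptor beads, 10 µg/mL apiece, read by AlphaScreen after 30 min at room temperature.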
# Shiga inhibitor: A qHTS for Small Molecule Inhibitors of Shiga Toxin; Vero cells, Shiga toxin protein synthesis inhibition reporter; inhibition, % at 38.7 µM; 9.2% of 290,000 active; in the data active = inhibition mostly above about 28%, no sharp cut-off; inactive = mostly below about 43%; also: 0% is about no effect
# HCV inh: qHTS Assay for Inhibitors of Hepatitis C Virus (HCV). Huh7.5.1 HCVcc-Cre infection, luciferase reporter, 44 h. 3.4% of 340,000 active. Potency, µM (titrated, usually from 41.8 µM), for inactives: at the top dose activity change, negative = inhibition, hits mostly inhibitors. AID 651820, 2012; also: potency is read from the fitted curve at half-maximal effect; % is scaled to controls: 0 for no effect and ±100 for the full control effect
#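 Reporter virus HCVcc-Cre (~0.5 moi) infects cells exposed to compound; seeding density 1,000 cells/well with 4 h settling beforehand. Luminescence, 15 sec read, taken 44 h post-infection following a 15 min RT substrate incubation.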
# Pf growth 96h: Primary qHTS for delayed death inhibitors of the malarial parasite plastid, 96 hour incubation; P. falciparum luciferase reporter growth, 96 h; Potency, µM (titrated, usually from 28.7 µM), inactives show top-dose activity change, negative = inhibition, most hits filed as inhibitors; 6.9% of 320,000 active; AID 504834, 2011; also: potency is read from the fitted curve at half-maximal effect; % is scaled to controls: 0 for no effect and ±100 for the full control effect
#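 Readout is luminescence from an integrated firefly luciferase in P. falciparum. Red cells, 2% hematocrit and 0.05% parasitemia final, were cultured with compound through two parasite generations (96 hours) at 37 C, 5% CO2.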
# Pf growth 48h: Primary qHTS for delayed death inhibitors of the malarial parasite plastid, 48 hour incubation. P. falciparum luciferase growth in erythrocytes, 48 h. Potency, µM (titrated, usually from 28.7 µM), without a hit: top-dose activity change, negative = inhibition, hits mostly inhibitors. 5.9% of 310,000 active; also: potency is read from the fitted curve at half-maximal effect; % is scaled to controls: 0 for no effect and ±100 for the full control effect
#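 Firefly luciferase activity from engineered P. falciparum reports growth; inhibitors lower the luminescent signal. Cultures contained 2% hematocrit erythrocytes at 0.1% final parasitemia.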
# Numbers without * were called inactive; i = inactive; ? = inconclusive; nt = no result shown; + = active, no number; ! = not confirmed by another sample; [ ] = remark or other dose. Shown are actives, neighbours in structure and some others; about 21% of the full set was active somewhere. Unless noted, calls follow the shape of the dose curve; as a rule, active = well fitted curve in the direction sought with a large enough effect; inconclusive = small, poorly fitted or top-dose-only effect, or another doubt; inactive = no such curve, though single readings can be large; an effect the other way counts as inactive or inconclusive.
SMILES,CHX counter,AMA1 RON2 block,Shiga inhibitor,HCV inh,Pf growth 96h,Pf growth 48h
COc1ccc(C(C)=O)cc1COC(=O)c1cccnc1Cl,-3.6,-2.8%,-3.3,11.2µM*,38.1%,19.5%
Cc1occc1C(=O)N1CCCC(N2CCN(c3ccccc3F)CC2)C1 (configuration not stated),-2.8,3.4%,2.3,1.2%,10.2%,?
COc1ccc(NC(=O)c2sc(=O)n(Cc3ccccc3C#N)c2C)cc1OC,nt,6.2%,nt,nt,nt,nt
Cc1ccc(-n2c(C)cc(C(=O)COC(=O)c3ccc[nH]c3=O)c2C)cc1,40.5*,-9.3%,57.9*,8.1%,?,12.3%
COc1ccc(/C=C/c2onc(C)c2S(=O)(=O)N2CCC(C(=O)N3CCCCCC3)CC2)cc1,6.2,-8.2%,1.7,?,?,4.15µM*
COCC1CCN(C(=O)c2cc(COc3ccc(F)cc3F)on2)C1 (configuration not stated),19.5*,-6.2%,39.4,-11.8%,-1.7%,5.8%
CCCCCCCCCCCCCC(=O)OCC(COP(=O)([O-])OCC[N+](C)(C)C)OC(=O)CCCCCCCCCCCCC (configuration not stated),nt,nt,nt,nt,8.5%,8.9%
Oc1cccc(/C=N\Nc2nncc(-c3ccccc3)n2)c1,64.2*,27.5%,50.2*,13.7%,-19.0%,25.2%
O=C(/C=C/Sc1ccccc1)c1ccc(Cl)cc1,68.2*,10.2%,115.8*,-59.0%,?,nt
COc1cccc(OC)c1C(=O)NC(=O)Nc1c(F)c(F)c(F)c(F)c1F,0.5,-3.0%,17.1,-9.4%,2.08µM*,7.38µM*
COc1ccc(CCn2c(=N)c(C(=O)NC3CCCC3)cc3c(=O)n4cccc(C)c4nc32)cc1,-2.5,1.7%,-10.4,-12.7%,0.522µM*,0.828µM*
CC(C)c1ccccc1OCC(O)CN1CCN(S(=O)(=O)c2ccc([N+](=O)[O-])cc2)CC1 (configuration not stated),-1.5,?,-2.2,12.6µM*,2.62µM*,3.7µM*
O=C(Nc1ccc2c(c1)CCC2)c1cnccn1,45.9*,16.9%,108.9*,4.9%,-9.8%,161.6%
Cc1ccccc1Nc1nc(N)[nH]c(=O)c1N=O,nt,29.6%,nt,nt,nt,nt
CCCNc1ncnc2c1cnn2C1CCCCO1 (configuration not stated),nt,-10.1%,nt,-1.7%,nt,nt
Oc1c(CN2CCCCC2)cc(COCc2ccccc2)c2cccnc12,16.9*,-61.5%,33.6,10µM*,2.08µM*,1.85µM*
COc1ccc(Br)c(C=O)c1OS(=O)(=O)c1ccc(C)cc1,nt,12.4%,nt,nt,nt,nt
O=C(CN1C(=O)CCC1=O)Nc1nc(-c2nc3ccccc3s2)cs1,25.0*,23.4%,+,?,200.4%,129.3%
COCCNC(=O)CSc1ccccc1C(=O)NC1CCCc2ccccc21 (configuration not stated),-3.2,1.0%,1.4,8.3%,15.7%,12.5%
CC1Cc2c([nH]c3ccccc23)C(=O)N1 (configuration not stated),4.6,1.6%,13.0,?,9.28µM*,9.5%
CCOc1ccc(N2CC(C(=O)N3CCCc4ccccc43)CC2=O)cc1 (configuration not stated),31.5*,-0.3%,64.0*,-6.2%,49.0%,19.9%
Cc1ccc(-n2cc3c(=O)n(C)c(=O)n(C)c3c2)cc1C,21.3*,-6.1%,35.6,-9.2%,3.4%[5.75 µM],-16.3%
COC(=O)c1ccc(COc2cc(O)c3c(c2)OC(C)(C)CC3=O)cc1,16.7,1.1%,-3.9,-26.2%,nt,?
CCOc1ccccc1NC(=S)N1CCN(c2cccc(OC)c2)CC1,0.5,-12.1%,-8.0,-26.6%,?,-26.5%
Cc1cccc(C2c3[nH]c4ccccc4c3CCN2Cc2cnn(-c3ccc(F)cc3)c2)n1 (configuration not stated),-1.2,-6.2%,-9.4,5.7%,22.4%,10.4µM*
SMILES,CHX counter,AMA1 RON2 block,Shiga inhibitor,HCV inh,Pf growth 96h,Pf growth 48h
CCOc1ccc(CCNC(=O)CSc2n[nH]c(N)n2)cc1OCC,-3.9,2.6%,2.1,20.2%,9.7%,3.2%
O=C(/C=C/c1ccc(Cl)cc1)NCCSc1ccccc1,10.0,6.8%,17.2,21.2%,12.2%,26.9%
Cc1ccc(NC(=O)CSc2nnc(N)s2)cc1S(=O)(=O)N1CCCCC1,-1.9,20.5%,-2.0,?,?,?
CC(C)c1cc2c(c(O)c1O)[C@@]13CCCC(C)(C)C1CC2OC3=O (some centres not stated),-0.6,-2.5%,-2.9,-26.9%,?,?
NC(=S)N/N=C/c1ccccc1[N+](=O)[O-],0.6,43.6%,8.4,-10.0%,?,18.3%
Cn1c2ccccc2c2cc(/C=N/NC(=O)c3cc(O)cc(O)c3)ccc21,-2.8,-14.3%,-7.3,0.2%,?,?
CC(C)NC(=O)C1(C)CN(S(C)(=O)=O)CC(=O)N1Cc1ccc2c(c1)OCO2 (configuration not stated),nt,-4.5%,nt,nt,nt,nt
CCN(CC)c1cc(C)c2cc(NC(=O)c3ccccc3F)ccc2n1,16.3*,0.5%,22.0,10µM*,?,10.4µM*
COc1ccc(-c2nc3cc(C)ccn3c2NCc2ccc3c(c2)OCO3)cc1,27.2*,-18.2%,133.4*,9.2%,19.7%,?
CC1CCCC(C)N1C(=O)c1cc(-c2cccs2)on1 (configuration not stated),26.5*,6.7%,70.2*,-3.9%,-5.8%,-54.0%
CC(=O)c1sc(NS(=O)(=O)c2ccc(C)cc2)nc1C,-2.3,-28.6%,22.7,4.4%,-9.6%,13.9%
COc1ccc(/C=C/c2nc(-c3ccccc3O)n[nH]2)cc1OC,20.2*,76.5%,23.4*,?,?,47.7%
Cc1cccn2c(=O)c3cc(C(=O)NCCCN4CCCC4=O)n(C)c3nc12,12.0,2.7%,24.3,?,23.9%,-12.0%
CCCN(CC(=O)Nc1ccccc1OC)C(=O)c1ccc(=O)[nH]c1,-3.2,6.0%,-5.5,29.0%,49.1%,3.5%
CC(Sc1ccccn1)C(=O)Nc1ccc(S(N)(=O)=O)cc1 (configuration not stated),0.6,-6.7%,-0.9,-1.2%,-6.2%,nt
O=C(CSc1cccc2cccnc12)N/N=C/c1cccc(O)c1,-3.1,13.4%,16.7,?,25.4%,-12.8%
Cc1ccc(NC(=O)CN(C)C(=O)c2cc(S(=O)(=O)N(C)C)ccc2N2CCCC2)cc1,nt,4.1%,nt,-30.0%,?,-12.3%
CC(C)NCC(O)COc1ccc(CCOCC2CC2)cc1 (configuration not stated),-2.2,-3.2%,-7.7,0.5%[8.37 µM],3.38µM*!,13.5µM*!
CC1=CC(C)C(/C=N/N=C(N)N)C(C)C1 (configuration not stated),-2.8,5.8%,-6.6,?,2.94µM*,11.7µM*
CCn1nc(C(=O)Nc2nc3ccc(C)cc3s2)c2ccccc2c1=O,6.3,2.7%,9.6,31.6µM*,nt,19.1%
Cc1ccc(NC(=O)CCNC(=O)N2CC(=O)Nc3ccccc32)cc1Cl,nt,-5.0%,nt,nt,nt,nt
C=CCNC(=O)NC(=S)c1ccccc1,22.6*,-4.3%,23.8,3.9%,7.1%,17.9%
COc1ccc(C(O)c2nc(-c3cnn(C)c3)cs2)cc1 (configuration not stated),nt,9.7%,nt,nt,nt,nt
CCOC(=O)/C(C#N)=C\C=C1C=CN(C)C=C1,35.1*,-4.9%,62.8*,-2.8%,211.9%,157.1%
